Assay results taken from PubChem BioAssay.
“And” between values parts separate entries of the source, which are not always exact repeats. Equal entries are not always repeated. The source made the active and inactive calls.

What was measured:
[1] = E. coli DRC41 culture turbidity changes, primary screen, E. coli filamentation inducer project, strain DRC41, OD650, 48 h (AID 1152);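 also: E. coli MC1000 strain DRC41 lacking acrAB efflux pump and sulA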; settings: E. coli DRC41 (acrAB sulA), higher = more signal, called active from +8 up or from −8 down
[2] = small-molecule binders of probe aLefty1, primary screen, biochemical, small-molecule microarray, 635/667 nm fluorescence (AID 1153); settings: higher = more signal;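 also: score merges spot fluorescence with signal-to-noise ratio from the scanned slide images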
[3] = PSAC antagonists in infected red cells, primary screen, cell-based, P. falciparum Indochina, OD700, 1 h (AID 1154); settings: P. falciparum Indochina infected RBC osmotic lysis, higher = more signal, called active from +8 up or from −8 down
[4] = PSAC antagonists in infected red cells, primary screen, cell-based, P. falciparum Indochina, OD700, 2 h (AID 1155);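 also: lysis reports solute entry through the parasite surface anion channel PSAC; channel blockers reduce lysis of infected cells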; settings: P. falciparum Indochina infected erythrocytes, osmotic lysis OD700; higher = more signal, called active from +8 up or from −8 down
[5] = osmotic lysis modulators in infected erythrocytes, primary screen, PSAC antagonist project, cell-based, P. falciparum Indochina, OD700, 3 h (AID 1156); settings: higher = more signal, called active from +8 up or from −8 down
[6] = PSAC antagonists in infected red cells, primary screen, cell-based, P. falciparum Indochina, OD700, 18 h (AID 1157); settings: P. falciparum Indochina infected erythrocytes, osmotic lysis OD700, 18 h; higher = more signal, called active from +8 up or from −8 down
[7] = modulators of S6 phosphorylation in cells, primary screen, cell-based, A549, cytoblot, luminescence, serum-stimulated (AID 1158); settings: A549 phospho-S6 cytoblot, 5 h, higher = more signal;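 also: serum-stimulated A549 lung adenocarcinoma cells; signal is phosphorylated S6 detected by cytoblot immunostaining with HRP secondary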
[8] = target: NADPH oxidase 2 (Homo sapiens) (UniProt P04839); experiment: NOX2-dependent H2O2 signal modulators, primary screen, NOX inhibitor project, cell-based, HEK293-NOX2, PMA-stimulated, Amplex Red fluorescence (AID 1159); settings: 45 min, higher = more signal, called active from +8 up or from −8 down; also: test concentration not given here
NADPH oxidase 2 (Homo sapiens), sequence (P04839 whole entry, looked up): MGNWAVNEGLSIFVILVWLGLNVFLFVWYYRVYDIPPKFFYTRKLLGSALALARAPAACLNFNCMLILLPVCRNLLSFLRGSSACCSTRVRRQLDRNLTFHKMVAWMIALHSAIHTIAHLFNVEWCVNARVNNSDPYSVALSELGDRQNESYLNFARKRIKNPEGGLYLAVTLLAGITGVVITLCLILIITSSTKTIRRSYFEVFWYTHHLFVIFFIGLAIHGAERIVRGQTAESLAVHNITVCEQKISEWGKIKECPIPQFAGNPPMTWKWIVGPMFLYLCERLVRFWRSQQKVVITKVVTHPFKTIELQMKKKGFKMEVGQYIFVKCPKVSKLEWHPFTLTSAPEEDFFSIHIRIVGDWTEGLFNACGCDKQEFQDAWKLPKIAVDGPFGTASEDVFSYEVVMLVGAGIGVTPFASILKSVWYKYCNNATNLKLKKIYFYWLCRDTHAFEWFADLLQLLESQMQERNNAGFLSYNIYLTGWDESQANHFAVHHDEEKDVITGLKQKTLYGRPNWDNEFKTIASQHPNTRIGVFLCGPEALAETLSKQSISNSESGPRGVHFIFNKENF

[9] = target: NADPH oxidase 4 (Homo sapiens) (UniProt Q9NPH5); experiment: NOX4-dependent H2O2 signal modulators, primary screen, NOX inhibitor project, cell-based, HEK293-NOX4, tetracycline-induced, Amplex Red fluorescence (AID 1160); settings: 45 min, higher = more signal, called active from +8 up or from −8 down
NADPH oxidase 4 (Homo sapiens), sequence (Q9NPH5 whole entry, looked up): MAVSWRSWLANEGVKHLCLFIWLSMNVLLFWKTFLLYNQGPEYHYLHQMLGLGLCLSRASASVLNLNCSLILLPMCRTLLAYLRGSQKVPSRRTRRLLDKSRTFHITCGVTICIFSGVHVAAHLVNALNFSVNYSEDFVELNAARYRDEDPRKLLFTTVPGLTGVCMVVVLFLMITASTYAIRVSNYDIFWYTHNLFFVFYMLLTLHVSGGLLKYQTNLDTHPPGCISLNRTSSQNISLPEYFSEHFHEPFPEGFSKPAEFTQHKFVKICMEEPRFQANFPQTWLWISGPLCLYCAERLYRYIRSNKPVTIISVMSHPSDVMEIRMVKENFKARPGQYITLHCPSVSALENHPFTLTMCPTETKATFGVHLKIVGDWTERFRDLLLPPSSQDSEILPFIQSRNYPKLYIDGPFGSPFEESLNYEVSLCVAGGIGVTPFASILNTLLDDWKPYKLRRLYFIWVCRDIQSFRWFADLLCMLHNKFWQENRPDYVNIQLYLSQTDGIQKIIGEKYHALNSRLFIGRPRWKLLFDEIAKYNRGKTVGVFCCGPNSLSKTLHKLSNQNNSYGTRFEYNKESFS

[10] = target: NADPH oxidase 5 (Homo sapiens) (UniProt Q96PH1); experiment: NOX5-dependent H2O2 signal modulators, primary screen, NOX inhibitor project, cell-based, HEK293-NOX5, Amplex Red fluorescence (AID 1161); settings: HEK293-NOX5, ionomycin, 45 min, higher = more signal
NADPH oxidase 5 (Homo sapiens), sequence (Q96PH1 whole entry, looked up): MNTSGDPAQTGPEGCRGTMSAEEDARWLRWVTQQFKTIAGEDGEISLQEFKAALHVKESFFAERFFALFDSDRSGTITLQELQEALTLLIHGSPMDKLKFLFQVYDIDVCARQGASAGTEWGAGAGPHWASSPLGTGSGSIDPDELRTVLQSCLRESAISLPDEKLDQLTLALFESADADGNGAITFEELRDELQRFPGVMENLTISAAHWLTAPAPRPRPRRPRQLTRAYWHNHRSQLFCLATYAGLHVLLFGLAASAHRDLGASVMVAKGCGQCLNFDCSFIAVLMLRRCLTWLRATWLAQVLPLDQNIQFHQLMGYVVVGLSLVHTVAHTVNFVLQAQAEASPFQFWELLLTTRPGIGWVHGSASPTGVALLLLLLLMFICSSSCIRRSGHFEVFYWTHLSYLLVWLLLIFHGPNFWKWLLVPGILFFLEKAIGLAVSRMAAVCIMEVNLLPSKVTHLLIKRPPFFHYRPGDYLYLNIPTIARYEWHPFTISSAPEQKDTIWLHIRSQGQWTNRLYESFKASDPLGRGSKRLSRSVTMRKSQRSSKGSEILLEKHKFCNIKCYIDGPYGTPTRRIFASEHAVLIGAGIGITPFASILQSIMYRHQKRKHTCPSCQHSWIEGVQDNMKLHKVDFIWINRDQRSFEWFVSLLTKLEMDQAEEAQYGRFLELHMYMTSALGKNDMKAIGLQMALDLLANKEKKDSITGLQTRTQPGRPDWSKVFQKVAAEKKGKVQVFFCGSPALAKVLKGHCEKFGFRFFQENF

[11] = A549 cell viability effects, profiling panel, calcein-AM fluorescence, 48 h, basal (AID 1162); settings: higher = more signal; also: test concentration not given here
[12] = adipocyte viability effects, profiling panel, cell-based, 3T3-L1 adipocytes, calcein-AM fluorescence, 48 h, basal (AID 1163); settings: 3T3-L1 adipocytes viability, higher = more signal; also: test concentration not given here
[13] = HepG2 cell viability effects, profiling panel, calcein-AM fluorescence, 48 h, basal (AID 1164); settings: higher = more signal; also: test concentration not given here
[14] = MM1S cell viability effects, profiling panel, calcein-AM fluorescence, 48 h, basal (AID 1165); settings: higher = more signal;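 also: viability of MM1S multiple myeloma cells under basal unstimulated conditions; test concentration not given here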
[15] = basal RPMI8226 viability, no added stimulus, profiling panel, cell-based, calcein-AM fluorescence, 48 h, PK04 Diversity Set (AID 1166); settings: RPMI8226 myeloma viability, higher = more signal;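 also: cells grown under basal conditions without added stimulus; test concentration not given here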
[16] = basal HepG2 mitochondrial membrane potential changes, profiling panel, cell-based, JC-1 fluorescence, 24 h, 100 nL compound (AID 1167); settings: higher = more signal; also: test concentration not given here
[17] = basal 3T3-L1 adipocyte mitochondrial potential changes, profiling panel, cell-based, JC-1 fluorescence, 3T3-L1 adipocytes, 24 h, 100 nL compound (AID 1168); settings: JC-1 mitochondrial fluorescence, higher = more signal, called active from +8 up or from −8 down; also: test concentration not given here
[18] = basal RPMI8226 mitochondrial membrane potential changes, profiling panel, cell-based, JC-1 fluorescence, 24 h, 100 nL compound (AID 1169); settings: RPMI8226 myeloma, JC-1 mitochondrial potential fluorescence, higher = more signal; also: test concentration not given here
[19] = basal MM1S mitochondrial membrane potential changes, profiling panel, cell-based, JC-1 fluorescence, 24 h, 100 nL compound (AID 1170); settings: higher = more signal; also: test concentration not given here
[20] = A549 lung cancer cell viability effects, profiling panel, resazurin fluorescence, 24 h, PK04 Diversity Set (AID 1171); settings: higher = more signal, called active from +8 up or from −8 down; also: test concentration not given here

Row | Compound | z-score [1] | composite z-score [2] | z-score [3] | z-score [4] | z-score [5] | z-score [6] | z-score [7] | z-score [8] | z-score [9] | z-score [10] | z-score [11] | z-score [12] | z-score [13] | z-score [14] | z-score [15] | z-score [16] | z-score [17] | z-score [18] | z-score [19] | z-score [20]
1 | CO[C@@H]1COC(=O)CC=C[C@H](C)[C@@H](NS(=O)(=O)c2ccc(C)cc2)COC(=O)CC=C[C@@H]1C | 0.578 (inactive) and 0.567 (inactive) | -0.186 and 0.0492 | 0.614 (inactive) and 0.595 (inactive) | 0.281 (inactive) and -0.12 (inactive) | -0.153 (inactive) and 0.571 (inactive) | 0.401 (inactive) and 0.367 (inactive) | -0.3 and -0.484 | 0.0381 (inactive) and 0.541 (inactive) | 0.724 (inactive) and 0.493 (inactive) | 0.423 and 0.277 | 0.725 and -1.15 | -0.779 and -0.0305 | 0.515 and -1.42 | 0.317 and 0.286 | -0.0273 and 0.0878 | 0.651 and -0.353 | -0.162 (inactive) and -1.02 (inactive) | -0.235 and 0.237 | 0.654 and -0.385 | -0.512 (inactive) and 1.4 (inactive)
2 | C=CCN(C(=O)C(c1cccs1)N(C(=O)/C=C\C(=O)O)c1c(Cl)cccc1CO)c1ccc(OC)cc1 (stereo not given) | 1.42 (inactive) and -0.536 (inactive) | 0.188 and 0.207 | -0.363 (inactive) and 2.52 (inactive) | -1.53 (inactive) and 0.102 (inactive) | -0.806 (inactive) and -0.455 (inactive) | -1.39 (inactive) and 0.0841 (inactive) | 0.312 and 0.429 | -0.102 (inactive) and -0.012 (inactive) | -1.08 (inactive) and -1.05 (inactive) | 0.145 and 0.141 | 1.15 and 1.21 | 0.111 and 0.112 | 0.24 and 0.365 | 1.51 and -0.996 | 0.844 and 0.57 | 0.601 and -1.19 | 0.418 (inactive) and 0.623 (inactive) | -0.74 and -0.0886 | 1.4 and -0.173 | 0.747 (inactive) and -0.246 (inactive)
3 | CCCNC(=O)OC[C@H]1O[C@H](CCON=C(C)CCC(=O)OC[C@H]2O[C@H](C#Cc3ccccc3)C=C[C@@H]2Oc2ccc(C)cc2)C=C[C@@H]1Oc1ccc(OC)cc1 | 0.181 (inactive) | -0.0917 | 0.77 (inactive) | 0.329 (inactive) | -0.107 (inactive) | 0.097 (inactive) | -0.591 | 0.333 (inactive) | 0.854 (inactive) | -0.746 | -0.284 | -0.182 | -0.433 | -0.321 | 0.0363 | 1.38 | -1.31 (inactive) | 0.15 | -0.435 | 0.835 (inactive)
4 | Cc1ccc(S(=O)(=O)OC[C@@H]2CN3[C@@H](CC[C@@H](C)[C@@H]3c3ccc(Br)cc3)C(=O)O2)cc1 | 0.0029 (inactive) and -0.348 (inactive) | -0.134 and -0.144 | 2.52 (inactive) and 4.44 (inactive) | 0.0068 (inactive) and 1.78 (inactive) | -0.414 (inactive) and 0.812 (inactive) | -0.0954 (inactive) and 0.932 (inactive) | -0.834 and 0.119 | 1.24 (inactive) and 0.787 (inactive) | 0.37 (inactive) and -0.0143 (inactive) | 0.0798 and 0.702 | -0.251 and 0.0448 | 0.0273 and 0.503 | 0.462 and 0.028 | -0.644 and 0.185 | -0.341 and -0.294 | -0.735 and 0.438 | -0.303 (inactive) and 0.303 (inactive) | -0.883 and -0.68 | 0.925 and 0.523 | -0.474 (inactive) and 0.371 (inactive)
5 | Cc1ccc(S(=O)(=O)N[C@H]2COC(=O)[C@@H](C)COC(=O)[C@H](C)NC(=O)CC=C[C@H]2C)cc1 | -0.117 (inactive) | -0.195 | -0.306 (inactive) | 0.286 (inactive) | 0.501 (inactive) | 0.0584 (inactive) | -0.177 | -1.36 (inactive) | 0.555 (inactive) | 0.0658 | 0.437 | 0.0608 | -0.107 | 0.143 | 0.0608 | 0.125 | 0.198 (inactive) | -0.137 | 0.894 | 1.57 (inactive)
6 | CO[C@@H]1COC(=O)[C@H](Cc2ccccc2)NC(=O)CC=C[C@@H](C)[C@H](OC)COC(=O)[C@@H](C)NC(=O)CC=C[C@H]1C | -0.582 (inactive) and 0.887 (inactive) | -0.0536 and -0.425 | -0.712 (inactive) and -0.142 (inactive) | -0.999 (inactive) and -0.463 (inactive) | 0.932 (inactive) and 0.0469 (inactive) | -2.07 (inactive) and -1.44 (inactive) | 0.758 and 0.682 | 0.0254 (inactive) and -0.582 (inactive) | 0.859 (inactive) and 0.551 (inactive) | -0.106 and 0.66 | -0.0911 and -0.304 | 0.686 and -0.191 | 0.0488 and 1.09 | 0.144 and 0.329 | 0.173 and 1.12 | 0.999 and -0.15 | 0.67 (inactive) and 1.56 (inactive) | 0.645 and -0.266 | 0.452 and 0.623 | 0.632 (inactive) and 0.35 (inactive)
